What follows are binders tested against CaNbp2 (assay: SPOT peptide array binding signal intensity (averaged, normalized) (arbitrary units (background-subtracted, floor 0; scale differs between SH3 domains)); higher = stronger binding of the SH3 domain to the peptide).
How it was run: (§1)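 GST-fused SH3 domains, from four yeast species, were produced in E. coli BL21(DE3) and captured on glutathione Sepharose. Membranes of cellulose carrying synthetic 15-mer peptides, in which cysteines had been replaced by serines, were exposed to each domain at 10 μg/ml overnight at 4°C in TBS-based blocking buffer. After anti-GST antibody, an HRP anti-mouse secondary and luminol, spots were imaged and quantified using Genespotter. Binding signal is normalized and background-subtracted spot intensity, averaged over replicates, in arbitrary units that differ between domains.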

**Q.** AAHKTKPSIPPKKVE was tested. Which “SPOT peptide array binding signal intensity” value did it give?
**A.** ≤ 0

The binders below were run against CaRvs167 in the same assay as above.
How it was run: as §1

**Q.** Which “SPOT peptide array binding signal intensity” value does the source give for AAHKTKPSIPPKKVE here?
**A.** 1.67

These binders were tested against CaRvs167-3 in the same assay as above.
How it was run: as §1

**Q.** How did the “SPOT peptide array binding signal intensity” value turn out when AAHKTKPSIPPKKVE was run?
**A.** ≤ 0

These binders were tested against CaSho1 in the same assay as above.
How it was run: as §1

**Q.** For AAHKTKPSIPPKKVE, which “SPOT peptide array binding signal intensity” value is on record?
**A.** ≤ 0

What follows are binders tested against CaSla1-D1-D2 in the same assay as above.
How it was run: as §1

**Q.** With AAHKTKPSIPPKKVE as the binder, how does the “SPOT peptide array binding signal intensity” value read?
**A.** 282

Each binder was assayed against CaSla1-D3 in the same assay as above.
How it was run: as §1

**Q.** Which “SPOT peptide array binding signal intensity” value does the source give for AAHKTKPSIPPKKVE here?
**A.** 3.25

Each binder was assayed against ScAbp1 in the same assay as above.
How it was run: as §1

**Q.** AAHKTKPSIPPKKVE was tested. Which “SPOT peptide array binding signal intensity” value did it give?
**A.** 907

The binders below were run against ScBbc1 in the same assay as above.
How it was run: as §1

**Q.** For AAHKTKPSIPPKKVE, which “SPOT peptide array binding signal intensity” value is on record?
**A.** ≤ 0

These binders were tested against ScBem1-D1 in the same assay as above.
How it was run: as §1

**Q.** AAHKTKPSIPPKKVE was tested. Which “SPOT peptide array binding signal intensity” value did it give?
**A.** ≤ 0

The binders below were run against ScBzz1-D1 in the same assay as above.
How it was run: as §1

**Q.** For AAHKTKPSIPPKKVE, which “SPOT peptide array binding signal intensity” value is on record?
**A.** 3.5

These binders were tested against ScBzz1-D2 in the same assay as above.
How it was run: as §1

**Q.** How did the “SPOT peptide array binding signal intensity” value turn out when AAHKTKPSIPPKKVE was run?
**A.** 1.5

What follows are binders tested against ScCyk3 in the same assay as above.
How it was run: as §1

**Q.** How did the “SPOT peptide array binding signal intensity” value turn out when AAHKTKPSIPPKKVE was run?
**A.** ≤ 0

Each binder was assayed against ScFus1 in the same assay as above.
How it was run: as §1

**Q.** Which “SPOT peptide array binding signal intensity” value does the source give for AAHKTKPSIPPKKVE here?
**A.** ≤ 0

What follows are binders tested against ScHof1 in the same assay as above.
How it was run: as §1

**Q.** With AAHKTKPSIPPKKVE as the binder, how does the “SPOT peptide array binding signal intensity” value read?
**A.** 0.5

Each binder was assayed against ScHse1 in the same assay as above.
How it was run: as §1

**Q.** How did the “SPOT peptide array binding signal intensity” value turn out when AAHKTKPSIPPKKVE was run?
**A.** ≤ 0

These binders were tested against ScLsb1 in the same assay as above.
How it was run: as §1

**Q.** With AAHKTKPSIPPKKVE as the binder, how does the “SPOT peptide array binding signal intensity” value read?
**A.** 0.25

These binders were tested against ScLsb2 in the same assay as above.
How it was run: as §1

**Q.** How did the “SPOT peptide array binding signal intensity” value turn out when AAHKTKPSIPPKKVE was run?
**A.** 0.5

These binders were tested against ScLsb3 in the same assay as above.
How it was run: as §1

**Q.** Which “SPOT peptide array binding signal intensity” value does the source give for AAHKTKPSIPPKKVE here?
**A.** 144

Each binder was assayed against ScLsb4 in the same assay as above.
How it was run: as §1

**Q.** AAHKTKPSIPPKKVE was tested. Which “SPOT peptide array binding signal intensity” value did it give?
**A.** 13.5

What follows are binders tested against ScMyo3 in the same assay as above.
How it was run: as §1

**Q.** For AAHKTKPSIPPKKVE, which “SPOT peptide array binding signal intensity” value is on record?
**A.** 8.5

Each binder was assayed against ScMyo5 in the same assay as above.
How it was run: as §1

**Q.** How did the “SPOT peptide array binding signal intensity” value turn out when AAHKTKPSIPPKKVE was run?
**A.** 2

What follows are binders tested against ScNbp2 in the same assay as above.
How it was run: as §1

**Q.** AAHKTKPSIPPKKVE was tested. Which “SPOT peptide array binding signal intensity” value did it give?
**A.** ≤ 0

The binders below were run against ScPex13 in the same assay as above.
How it was run: as §1

**Q.** With AAHKTKPSIPPKKVE as the binder, how does the “SPOT peptide array binding signal intensity” value read?
**A.** 7

The binders below were run against ScRvs167 in the same assay as above.
How it was run: as §1

**Q.** For AAHKTKPSIPPKKVE, which “SPOT peptide array binding signal intensity” value is on record?
**A.** 3.17

These binders were tested against ScSho1 in the same assay as above.
How it was run: as §1

**Q.** AAHKTKPSIPPKKVE was tested. Which “SPOT peptide array binding signal intensity” value did it give?
**A.** 6

Each binder was assayed against ScSla1-D1-D2 in the same assay as above.
How it was run: as §1

**Q.** Which “SPOT peptide array binding signal intensity” value does the source give for AAHKTKPSIPPKKVE here?
**A.** ≤ 0

What follows are binders tested against ScSla1-D3 in the same assay as above.
How it was run: as §1

**Q.** AAHKTKPSIPPKKVE was tested. Which “SPOT peptide array binding signal intensity” value did it give?
**A.** 2.5

The binders below were run against SpAbp1-D1 in the same assay as above.
How it was run: as §1

**Q.** Which “SPOT peptide array binding signal intensity” value does the source give for AAHKTKPSIPPKKVE here?
**A.** 282

The binders below were run against SpBbc1 in the same assay as above.
How it was run: as §1

**Q.** For AAHKTKPSIPPKKVE, which “SPOT peptide array binding signal intensity” value is on record?
**A.** ≤ 0

What follows are binders tested against SpBzz1-D1 in the same assay as above.
How it was run: as §1

**Q.** How did the “SPOT peptide array binding signal intensity” value turn out when AAHKTKPSIPPKKVE was run?
**A.** 311

These binders were tested against SpBzz1-D2 in the same assay as above.
How it was run: as §1

**Q.** Which “SPOT peptide array binding signal intensity” value does the source give for AAHKTKPSIPPKKVE here?
**A.** ≤ 0

The binders below were run against SpCyk3 in the same assay as above.
How it was run: as §1

**Q.** Which “SPOT peptide array binding signal intensity” value does the source give for AAHKTKPSIPPKKVE here?
**A.** ≤ 0

What follows are binders tested against SpHof1 in the same assay as above.
How it was run: as §1

**Q.** AAHKTKPSIPPKKVE was tested. Which “SPOT peptide array binding signal intensity” value did it give?
**A.** 0.25

What follows are binders tested against SpHof1-2 in the same assay as above.
How it was run: as §1

**Q.** AAHKTKPSIPPKKVE was tested. Which “SPOT peptide array binding signal intensity” value did it give?
**A.** 6

What follows are binders tested against SpHof1-3 in the same assay as above.
How it was run: as §1

**Q.** With AAHKTKPSIPPKKVE as the binder, how does the “SPOT peptide array binding signal intensity” value read?
**A.** 3

Each binder was assayed against SpHse1 in the same assay as above.
How it was run: as §1

**Q.** For AAHKTKPSIPPKKVE, which “SPOT peptide array binding signal intensity” value is on record?
**A.** 32.8

These binders were tested against SpLsb1 in the same assay as above.
How it was run: as §1

**Q.** With AAHKTKPSIPPKKVE as the binder, how does the “SPOT peptide array binding signal intensity” value read?
**A.** 11.5

Each binder was assayed against SpLsb4 in the same assay as above.
How it was run: as §1

**Q.** With AAHKTKPSIPPKKVE as the binder, how does the “SPOT peptide array binding signal intensity” value read?
**A.** 4

Each binder was assayed against SpMyo1 in the same assay as above.
How it was run: as §1

**Q.** With AAHKTKPSIPPKKVE as the binder, how does the “SPOT peptide array binding signal intensity” value read?
**A.** ≤ 0

The binders below were run against SpNbp2 in the same assay as above.
How it was run: as §1

**Q.** Which “SPOT peptide array binding signal intensity” value does the source give for AAHKTKPSIPPKKVE here?
**A.** 12.5

Each binder was assayed against SpPex13 in the same assay as above.
How it was run: as §1

**Q.** Which “SPOT peptide array binding signal intensity” value does the source give for AAHKTKPSIPPKKVE here?
**A.** 1

The binders below were run against SpRvs167 in the same assay as above.
How it was run: as §1

**Q.** Which “SPOT peptide array binding signal intensity” value does the source give for AAHKTKPSIPPKKVE here?
**A.** 9.5

These binders were tested against SpSla1-D1-D2 in the same assay as above.
How it was run: as §1

**Q.** AAHKTKPSIPPKKVE was tested. Which “SPOT peptide array binding signal intensity” value did it give?
**A.** 4

What follows are binders tested against SpSla1-D3 in the same assay as above.
How it was run: as §1

**Q.** With AAHKTKPSIPPKKVE as the binder, how does the “SPOT peptide array binding signal intensity” value read?
**A.** 2.5

From the supplement of paper PMC4466140
